Results: PubChem BioAssay (NCI)
The panel holds about 83,000 compounds, 20% with a hit somewhere; the sample as a whole holds those more often.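 For each line, cells grew in 96-well plates with the test compound present at a single concentration for 48 hours.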 The source made the active and inactive calls. Rule for the calls: active = growth percent below 10; inactive = the rest.

Experiments:
Experiment in all cases: NCI-60 one-dose screen, 48 h (100 = growth as untreated, 0 = no growth, -100 = all killed)
Conditions in all cases: 10 µM unless noted
[1] = test system: DU-145 prostate
[2] = test system: K-562 leukemia
[3] = test system: MALME-3M melanoma
[4] = test system: MDA-MB-231 breast
[5] = test system: RXF 393 renal
[6] = test system: SF-268 CNS
[7] = test system: SF-295 CNS
[8] = test system: SF-539 CNS
[9] = test system: UACC-257 melanoma
[10] = test system: M14 melanoma

Measured: growth

Cc1nnc(NC(=O)c2nc(S(=O)(=O)Cc3ccc(F)cc3)ncc2Cl)s1
inactive: [1] 88.2% | [4] 66% | [5] 87.3% | [6] 90.5% | [7] 99.5% | [8] 83.8% | [9] 40.6% | [10] 83.8%
active: [2] -23.8% | [3] -12.9%

Cc1cc(Cl)ccc1Nc1nc(C(F)(F)F)ccc1C(=O)N/N=C/c1ccc([N+](=O)[O-])cc1
inactive: [6] 13.8% | [10] 26.9%
active: [1] 5.82% | [2] -1.48% | [3] -13.5% | [4] -51.5% | [5] 5.4% | [7] -56.4% | [8] 3.77% | [9] -13.1%

O=C(OCc1ccc2cccc(O)c2n1)N1CCN(C(=O)c2cc3cc(F)ccc3[nH]2)CC1
inactive: [7] 54.7%
active: [1] -83.9% | [2] 1.96% | [3] -93.2% | [4] -81.6% | [5] -93.1% | [6] -73.4% | [8] -98.3% | [9] -41.4% | [10] -77.7%

N#Cc1nc(-c2ccccc2)oc1S(=O)(=O)N1CCOCC1
active: [2] 5.21%
inactive: [1] 103% | [3] 39.6% | [4] 98.3% | [5] 91% | [6] 108% | [7] 98.5% | [8] 101% | [9] 92.8% | [10] 61.7%

CCN(C(=O)N1CCN(c2cc3c(cc2F)c(=O)c(C(=O)O)cn3C2CC2)CC1)c1nc(-c2ccc(Cl)cc2)cs1
active: [3] 6.66% | [4] -21.5% | [7] -0.18%
inactive: [1] 23.5% | [2] 12.7% | [5] 18.2% | [6] 21.8% | [8] 11.8% | [9] 12.9% | [10] 23%

COc1cc(/C=C/C(=O)c2cccc(Nc3nc(Nc4ccccc4)nc(Nc4ccccc4)n3)c2)cc(OC)c1OC
inactive: [1] 60.9% | [2] 24.1% | [3] 69% | [4] 56% | [6] 73.4% | [7] 72.9% | [8] 78.7% | [9] 106% | [10] 78.5%
active: [5] -32.4%

COc1cc(/C=C\c2cc(/C=C\c3ccc(O)c(OC)c3)n(C(=O)COc3ccc(Cl)cc3Cl)n2)ccc1O
active: [2] 4.41% | [5] -9.98% | [8] 8.64% | [10] 4.34%
inactive: [1] 16.5% | [3] 12.1% | [4] 10.1% | [6] 20.2% | [7] 23.1% | [9] 41.9%

C=C1C(=O)O[C@H]2[C@H]1CC/C(COC(=O)NCc1ccc(Cn3c(=O)sn(CCI)c3=O)cc1)=C\CC[C@@]1(C)O[C@@H]21
inactive: [1] 17.2% | [4] 61% | [6] 71.7% | [7] 106% | [8] 78.8% | [9] 45.9% | [10] 15.7%
active: [2] 0.268% | [3] -49.9% | [5] 0.0448%

O=C(c1ccc(-c2ccccc2)cc1)c1ccc([N+](=O)[O-])cc1
inactive: [1] 121% | [2] 69.8% | [3] 163% | [4] 90.8% | [5] 109% | [6] 102% | [7] 83.6% | [8] 107% | [9] 121% | [10] 94.5%

O=C(O)c1[nH]c(=O)[nH]c(=O)c1[N+](=O)[O-]
inactive: [1] 134% | [2] 89.7% | [3] 124% | [4] 110% | [5] 113% | [6] 117% | [7] 104% | [8] 103% | [9] 97.7% | [10] 110%

CCCC(O)Cn1ncc(C(=O)OCC)c1NC(=O)NCc1ccccc1F (stereo not given)
inactive: [1] 99.7% | [2] 66.7% | [3] 98.9% | [4] 91.3% | [5] 101% | [6] 96.3% | [7] 89.9% | [8] 107% | [9] 72.4% | [10] 93.1%

COC(=O)/C(CCC=C(C)C)=C1\[C@@H](OC(C)=O)C[C@@]2(C)[C@H]1C[C@@H](O)[C@H]1[C@@]3(C)CC[C@H](NCCN)[C@@H](C)[C@@H]3CC[C@@]12C
active: [2] -7.67%
inactive: [1] 65.4% | [3] 89.4% | [4] 93% | [5] 57.8% | [6] 76.6% | [7] 98.2% | [8] 90.2% | [9] 99.7% | [10] 87%

O=C(CSc1nc2sc3c(c2c(=O)n1-c1ccccc1)CCCCC3)N/N=C/c1ccc(F)cc1
inactive: [2] 64.2% | [3] 11.3% | [7] 16.9% | [9] 74.6% | [10] 51.6%
active: [1] -0.517% | [4] -26.1% | [5] 5.3% | [6] 7.96% | [8] -39.9%

Nc1ncnc2c1N=C(c1ccc3c(c1)OCO3)CC(c1cccc(Nc3ccnc4cc(Cl)ccc34)c1)N2 (stereo not given)
active: [2] 2.1%
inactive: [1] 63.1% | [3] 97.3% | [4] 70.1% | [5] 72.2% | [6] 69.3% | [7] 46.6% | [8] 86.3% | [9] 59.3% | [10] 57.3%

CC(C)CCC[C@@H](C)[C@H]1CC[C@H]2[C@@H]3CC=C4C[C@@H](C(C(=O)O)C(=O)O)CC[C@]4(C)[C@H]3CC[C@]12C
active: [1] -83.5% | [2] -48.3% | [3] -43% | [4] -28.2% | [5] -49.8% | [6] -24.6% | [7] -61.2% | [8] -27.3% | [9] -49.8% | [10] -72.9%

CC(=O)Nc1nc2ccc(NS(=O)(=O)c3cccc4c(N(C)C)cccc34)cc2[nH]1
inactive: [1] 87.8% | [2] 20.6% | [3] 52.3% | [4] 63.5% | [5] 53.8% | [6] 65.6% | [7] 37.3% | [8] 57.9% | [9] 61.9% | [10] 35.9%

CC(C)n1cnc2c(=S)nc[nH]c21
inactive: [1] 111% | [2] 69.9% | [3] 156% | [4] 118% | [5] 121% | [6] 101% | [7] 90.1% | [8] 99.6% | [9] 120% | [10] 109%

O=C(CSc1nnc2n1S(=O)(=O)c1ccccc1N2c1ccccc1)Nc1nc2ccc(F)cc2s1
inactive: [1] 114% | [2] 98.5% | [3] 87.4% | [4] 98.9% | [5] 87.1% | [6] 97.2% | [7] 91.5% | [8] 102% | [9] 111% | [10] 96.5%

CNC(=O)c1cc(Oc2ccc3nc(NC(C)=O)sc3c2)ccn1
inactive: [1] 101% | [2] 81.8% | [3] 92.7% | [4] 98.7% | [5] 115% | [6] 97.4% | [7] 95.2% | [8] 94.3% | [9] 102% | [10] 101%

COc1ccc(-c2cn(-c3cc(OC)c(OC)c(OC)c3)c(=O)n2C(C)=O)cc1
inactive: [1] 106% | [2] 61.7% | [3] 90.6% | [4] 76.7% | [5] 109% | [6] 107% | [7] 78.6% | [8] 97% | [9] 82% | [10] 92.6%

O=C(NNC(=O)c1ccc(-n2cc(-c3ccccc3)nn2)cc1)Nc1ccccc1
inactive: [1] 106% | [2] 105% | [3] 113% | [4] 108% | [5] 103% | [6] 90.2% | [7] 101% | [8] 96% | [9] 103% | [10] 97.6%

N#C/C(=C\c1ccc(-c2ccc(Cl)cc2)o1)C(=O)Nc1ncc(Cc2ccc(Cl)cc2)s1
active: [3] 5.36% | [7] 9.09% | [9] -28.3%
inactive: [1] 19.6% | [2] 62.2% | [4] 36.7% | [5] 109% | [6] 71.6% | [8] 27.1% | [10] 39.1%

Cc1cc2c([nH]1)CSc1cc(S(=O)(=O)c3ccccc3)c(=O)[nH]c1-2
inactive: [1] 15% [100 µM] | [2] 17% [100 µM] | [3] 25.1% [100 µM] | [4] 23.3% [100 µM] | [5] 52.6% [100 µM] | [6] 22.1% [100 µM] | [7] 11% [100 µM] | [9] 62.2% [100 µM]
active: [8] -28.3% [100 µM] | [10] -13.7% [100 µM]

Cc1noc(C)c1C(=O)OCc1coc2ccccc2c1=O
inactive: [1] 27.8% | [2] 36.5% | [3] 51.4% | [4] 61.2% | [5] 76.5% | [6] 79.8% | [7] 104% | [8] 68.5% | [9] 72.2% | [10] 69.1%

O=[N+]([O-])C1C(c2ccccc2)C12c1ccccc1-c1ccccc12 (stereo not given)
active: [1] -36.8% | [2] -12.5% | [4] 6.89% | [5] -21.8% | [7] -23.1% | [8] -12.2% | [10] -10.2%
inactive: [3] 59.4% | [6] 29.3% | [9] 40.9%

COc1ccc2cc(-c3ccc(NC(C)=O)c(=O)o3)ccc2c1
inactive: [1] 103% | [2] 81.4% | [3] 101% | [4] 110% | [5] 98.3% | [6] 95.5% | [7] 100% | [8] 96.7% | [9] 89.3% | [10] 94.3%
